PMC4552634, “A New Set of Chemical Starting Points with Plasmodium falciparum Transmission-Blocking Potential for Antimalarial Drug Discovery” (PLoS ONE, 2015)
About 3,200 (25%) of roughly 13,000 compounds showed an effect of 50% or more. The list shows a part of the results.

Tested on: P. falciparum stage V gametocytes
Parameters: BacTiter-Glo ATP luminescence viability of purified stage V gametocytes in 384-well plates, per cent inhibition versus DMSO
Conditions: 48 h, 5 µM; inhibitor

| SMILES | % Inhibition [%] |
| --- | --- |
| O=C(Nc1cccc(CN2CCCN(Cc3ccc4c(c3)OCO4)CC2)c1)c1ccc2ccccc2c1 [TCMDC-141852] | -18.83 |
| Cc1ccc(NC(=O)c2ccc(CN3CCCN(Cc4cccc(Cl)c4)CC3)cc2)cc1C [TCMDC-136426] | -8.077 |
| Oc1ccc(CCNc2nc(NCCCOc3ccccc3-c3cccc(C(F)(F)F)c3)nc(N3CCNCC3)n2)cc1 [TCMDC-134134] | 10.32 |
| CCN(CC)CCOc1ccc(NC(=O)c2oc3ccccc3c2C=Cc2ccccc2)cc1 [TCMDC-132102] | 24.22 |
| Cc1cc(Nc2ccc(C)c(C)c2)n2nc(C)nc2n1 [TCMDC-124418] | 9.818 |
| COc1cccc(C(=O)Nc2nc3c(s2)CCN(Cc2ccccc2N2CCNCC2)CC3)c1.O=C(O)C(F)(F)F [TCMDC-134190] | 63.98 |
| Cc1cc(N[C@@H](Cc2ccccc2)C(=O)NCCOc2ccccc2)nc(NCC2CCCCC2)n1 [TCMDC-134933] | -5.307 |
| CC1CCN(c2nc(C(=O)Nc3cccc4c3CCCC4)c(C(C)C)s2)CC1 [TCMDC-134662] | 11.59 |
| COc1ccccc1COc1c(C)nc(N)nc1N [TCMDC-131356] | -14.22 |
| Cc1nc(N)nc(N)c1-c1ccc2ccccc2c1 [TCMDC-137286] | -7.805 |
| CNc1ccc(CNCc2cccc(-c3ccc(-c4nc5ccc(C(F)(F)F)cc5[nH]4)cc3)c2)cc1 [TCMDC-132982] | -73.95 |
| O=C(/C=C/c1ccc(Cl)c(Cl)c1)NCCCCCN1CCCN(C(=O)Nc2cc(Cl)nc(Cl)c2)CC1 [TCMDC-135888] | -3.146 |
| NS(=O)(=O)NCCCN1CCN(c2ccccc2)CC1 [TCMDC-141997] | 27.05 |
| Cc1ccc(NC(=O)c2ccc(Cl)c(Cl)c2)cc1-c1ccc(C(=O)Nc2ccncc2)cc1 [TCMDC-133696] | -4.564 |
| Cc1ccc(O)cc1Nc1ccnc2cc(-c3cccc(CNCCS(C)(=O)=O)c3)ccc12 [TCMDC-138472] | -16.38 |
| CC[C@H]1CN(Cc2ccccc2Br)CC[C@H]1CCCc1ccnc2ccc(O)cc12 [TCMDC-140335] | -7.327 |
| Cc1cccc2nc(-c3cccc(-c4ccc(C(=O)N5CCCCC5C(C)O)cc4)c3)[nH]c12 (stereo not drawn) [TCMDC-132336] | 92.31 |
| CS(=O)(=O)Nc1ccc2[nH]cc(C3CCN(CC4CCN(C(=O)/C=C/c5ccc(Cl)c(Cl)c5)CC4)CC3)c2c1 [TCMDC-139813] | 20.88 |
| COc1c(C2CCN(CCCCNC(=O)c3noc(-c4ccc(C#N)cc4)n3)CC2)ccc2c1CCCC2 [TCMDC-138814] | 4.753 |
| CCCCC/C=C/C(=O)NC1CCC(CN2CCC(c3c[nH]c4ccccc34)CC2)CC1 (stereo not drawn) [TCMDC-139709] | 109.3 |
| CN(C)CCN(C)Cc1cccc(-c2ccc3c(Nc4cc(O)c(Cl)cc4F)ccnc3c2)c1 [TCMDC-138432] | 25.38 |
| COc1ccc2ncc(F)c(NC(=O)C3CCC(NCc4cc5c(F)cccc5[nH]4)CC3)c2n1 (stereo not drawn) [TCMDC-136354] | -14.12 |
| O=C(NC1CCC(CN2CCC(c3c[nH]c4ccccc34)CC2)CC1)c1csc(-c2cccc(Cl)c2Cl)n1 (stereo not drawn) [TCMDC-140351] | -28.23 |

| SMILES | % Inhibition [%] |
| --- | --- |
| Cc1nc(-c2nc(N3CCC(C(N)=O)CC3)ncc2-c2ccsc2)sc1C [TCMDC-125362] | 25.42 |
| CCOc1ccccc1CCNC(C)Cc1ccc(C(=O)Nc2ccc(CC(C)NCCc3cccc(Cl)c3)cc2)cc1 (stereo not drawn) [TCMDC-139805] | 111.8 |
| Cc1cccc2[nH]c(-c3ccc(-c4cccc(NC(=O)c5cncn5C)c4)cc3)nc12 [TCMDC-137057] | -16.54 |
| CC(C)(C)c1ccc(C(=O)Nc2ccc(NC(=O)c3ccc([N+](=O)[O-])o3)cc2)cc1 [TCMDC-123733] | -4.108 |
| CCOc1cccc(C2c3c(oc4ccccc4c3=O)C(=O)N2CCN(CC)CC)c1 (stereo not drawn) [TCMDC-124476] | -6.195 |
| CC(=O)Nc1ccc2[nH]cc(C3CCN(CCC4CCN(C(=O)/C=C/c5ccc(Cl)c(Cl)c5)CC4)CC3)c2n1 [TCMDC-140113] | -31.57 |
| COc1ccc(C(=O)CCC(=O)N(CCC2CCCN2C)Cc2ccc(-c3ccc(CNCCc4ccc(S(C)(=O)=O)cc4)cn3)cc2)cc1F (stereo not drawn) [TCMDC-141513] | -2.666 |
| CCC[C@@H]([C@@H](CC(C)C)C(=O)N[C@@H](CCCCNC(=O)c1ccccn1)C(=O)Nc1nccs1)N(O)C=O [TCMDC-137550] | 43.83 |
| O=C(CCCCCNC(=O)c1ccc(O)c(-c2ccc(Cl)c(Cl)c2)c1)NCCN1CCOCC1 [TCMDC-140848] | 9.445 |
| CCCCCN1C(=O)C(c2ccccc2)(c2ccccc2)N=C1N [TCMDC-136877] | -32.2 |
| O=S1(=O)C=C(c2ccccc2)CC1 [TCMDC-125863] | -1.513 |
| CC(C)(C)c1cc2cc(Nc3ccnc4cc(-c5nccs5)ccc34)ccc2[nH]1 [TCMDC-138349] | 14.13 |
| O=C(Nc1ccc(Cl)cc1)c1ccc(CN2CCCN(Cc3cccc(Cl)c3)CC2)cc1 [TCMDC-136405] | 70.05 |
| COc1cccc(NC(=O)Nc2ccc(Nc3nc(C)cc(N(C)C)n3)cc2)c1 [TCMDC-124959] | 26.66 |
| COc1ccc(CN(C)CCCCc2ccc(NC(=O)COc3cccc4sc5ccccc5c(=O)c34)cc2)cc1OC [TCMDC-131960] | 103.7 |
| Oc1ccc(CN2CCC(N3CCN(CCc4ccccc4)CC3)C(O)C2)cc1Cl (stereo not drawn) [TCMDC-124627] | 21.13 |
| Cn1nccc1C(=O)NCCNCc1ccc(-c2ccc(-c3nc4cc(F)ccc4[nH]3)cc2)cc1.O=C(O)C(F)(F)F [TCMDC-133012] | -30.72 |
| CCOC(=O)c1[nH]c(-c2cc(Cl)nc(Cl)c2)nc1NC(=S)NCCCN1CCOCC1 [TCMDC-138898] | -1.969 |
| O=C1COC2(CN1C1CCN(Cc3ccc(O)cc3Cl)C1)c1ccccc1-c1ccccc12 (stereo not drawn) [TCMDC-136341] | 24.28 |
| CCc1[nH]nc(C(=O)Nc2cccc(N3CCCC3)c2)c1C [TCMDC-124845] | -34.24 |
| Cn1cc(Br)c(-c2cccc(Nc3ccnc4cc(-c5nccs5)ccc34)c2)n1 [TCMDC-138333] | 50.96 |
| NC1CCN(Cc2ccc(-c3ccc(-c4nc5ccc(F)cc5[nH]4)s3)cc2)C1 (stereo not drawn) [TCMDC-133854] | 66.76 |
